{
  "source": "PubChem BioAssay AID651558",
  "about": "(National Center for Advancing Translational Sciences (NCATS), 2012)",
  "note": "The whole screen tested about 1,200 compounds, of which about 480 (40%) were called active. Not shown: some 29% with an inconclusive outcome. The call rests on the fitted dose curve; in most records, active means well fitted inhibition curve with a large enough effect; inconclusive means small, poorly fitted or top-dose-only effect; inactive means no such curve, though single readings can be large or run the other way. Some of the results follow. Potency means the concentration at half of the fitted maximal effect.",
  "data": [
    {"test": "qHTS Assay to Find Inhibitors of Chronic Active B-Cell Receptor Signaling: Hit Validation in Primary Screen; further: nearly all actives have a fitted effect of over 75% in size", "conditions": "ABC-DLBCL IkB-luc/CBR ratio luminescence, 4 h; series mostly up to 46.1 µM", "method_in_brief": "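Concentration series (3 nM to 46 uM) tested on TMD8 cells induced with doxycycline for 4 h. Filter-corrected green (IkBa fusion) over red (unfused) luciferase signal; Data were normalised to 10 uM MG-132 and untreated cell wells.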", "values": [
      {"smiles": "CCn1ncc(C2=NOC(C(=O)NCc3ccc(Cl)cc3)C2)c1C", "note": "(stereo not drawn)", "Potency": "8.2 µM (active)"},
      {"smiles": "Cc1ccc(C(=O)Nc2nc(C)c(C(=O)Nc3ccc4c(c3)CCC4)s2)cc1", "Potency": "4.61 µM (active)"},
      {"smiles": "COc1ccc(N2CC(C(=O)N3CCC(c4nc5ccccc5[nH]4)CC3)CC2=O)cc1", "note": "(stereo not drawn)", "Potency": "inactive"},
      {"smiles": "CCNC(=S)NNc1ccccc1", "Potency": "inactive"},
      {"smiles": "COc1ccc(-c2cc(C(=O)N/N=C(\\C)c3cccnc3)c3ccccc3n2)cc1", "Potency": "inactive"},
      {"smiles": "COc1ccc2nc(NC(=S)NC(=O)c3ccco3)sc2c1", "Potency": "inactive"},
      {"smiles": "CCOc1ccc(S(=O)(=O)N2c3ccccc3CC2C)cc1", "note": "(stereo not drawn)", "Potency": "14.6 µM (active)"},
      {"smiles": "O=C(N/N=C/C(Br)=C\\c1ccccc1)c1n[nH]c2c1CCC2", "Potency": "2.06 µM (active)"},
      {"smiles": "C=CCOc1c(OC)cc(/C=N/Nc2cccc(C(=O)O)c2)c(Br)c1Br", "Potency": "2.91 µM (active)"},
      {"smiles": "Cc1cc(C)cc(N2CC(O)=C(c3nc4ccccc4c(=O)[nH]3)C2=N)c1", "Potency": "inactive"},
      {"smiles": "COc1cc2c(c(OC)c1OC)-c1ccc(OC)c(=O)cc1[C@@H](NC(C)=O)CC2", "Potency": "0.206 µM (active)"},
      {"smiles": "CCCC1=Nc2cc(C(=O)NC3CCCCC3)ccc2Sc2ccc(C)cc21", "Potency": "0.259 µM (active)"},
      {"smiles": "Nc1ncnc2c1ncn2C1OC(C(=O)NC2CC2)C(O)C1O", "note": "(stereo not drawn)", "Potency": "0.058 µM (active)"},
      {"smiles": "COCCCNC(=O)C(=O)Nc1ccc2c(c1)N(S(=O)(=O)c1cccs1)CCC2", "Potency": "16.4 µM (active)"},
      {"smiles": "CCOC(=O)N1CCC(NC(=O)c2ccc3c(c2)N=C(C)c2c(C)ccc(C)c2S3)CC1", "Potency": "6.51 µM (active)"},
      {"smiles": "Cc1cc(NC(=O)CSc2nc3ccccc3c(=O)n2C2CCCC2)no1", "Potency": "4.61 µM (active)"},
      {"smiles": "Cc1cc(=O)[nH]c2ccc(S(=O)(=O)Nc3ccc(O)cc3)cc12", "Potency": "inactive"},
      {"smiles": "COc1ccc(Nc2nc(-c3c(C)nc4ncccn34)cs2)cc1", "Potency": "2.31 µM (active)"},
      {"smiles": "COc1ccccc1-c1cc(C(=O)Nc2cccnc2)no1", "Potency": "inactive"},
      {"smiles": "CC1=NN(C(N)=S)C(=O)C1N=Nc1ccc(F)cc1", "note": "(stereo not drawn)", "Potency": "inactive"},
      {"smiles": "CCOC(=O)C(C)N1C(=O)S/C(=C/c2cc(C)n(-c3ccccn3)c2C)C1=O", "note": "(stereo not drawn)", "Potency": "inactive"},
      {"smiles": "COc1ccc(C(=O)c2ccc(N(C)C)cc2)c2ccccc12", "Potency": "3.26 µM (active)"},
      {"smiles": "O=C(OCC(O)CO)c1ccccc1Nc1ccnc2cc(Cl)ccc12", "note": "(stereo not drawn)", "Potency": "20.6 µM (active)"},
      {"smiles": "COc1cccc(CSc2nc3ccccc3cc2C=O)c1", "Potency": "2.59 µM (active)"},
      {"smiles": "O=C(N/N=C/C(Br)=C\\c1ccccc1)c1ccc2nc[nH]c2c1", "Potency": "inactive"},
      {"smiles": "COc1ccc(-c2cc(C(=O)NN)[nH]n2)cc1OC", "Potency": "inactive"},
      {"smiles": "O=c1cc(-c2ccccc2)[nH]c2ccc(F)cc12", "Potency": "10.3 µM (active)"},
      {"smiles": "Cc1cc(C)cc(NS(=O)(=O)c2ccc(-c3cnc(C4CC4)o3)cc2)c1", "Potency": "2.06 µM (active)"}
    ]}
  ]
}
